# Luc counter – blocks Kinase-Glo luciferase, a counter-screen artifact | AID 1379 | Potency, µM (highest dose often 38.3 µM), hits mostly inhibitors | Q27757 | 200,000 compounds, 0.28% hits | Kinase-Glo luciferase, ATP luminescence, 8 min; further: nearly all actives have a fitted effect of over 60% in size
#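 Luminescence was the read-out, taken after 8-minute incubation at ambient temperature. Luciferase turned over luciferin with 10 uM ATP in imidazole pH 7.2 buffer containing KCl, MgCl2, Tween 20 and BSA.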
# SMN2 splice up – increases expression of the SMN2 splice variant | HEK293 SMN2-luciferase splicing reporter, luminescence, 30-36 h | Potency, µM (doses to about 46.1 µM), actives largely listed as activators | 210,000 compounds, 2.8% hits | AID 1458; further: nearly all actives have a fitted effect of over 55% in size
#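 qHTS luciferase splicing reporter: luminescence rises when SMN2 exon 7 is included in transfected HEK293 cells. Compound exposure lasted 30-36 h at 37C, with 4.5 mM final sodium butyrate as control, followed by a ONE-Glo read.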
# Rab9 promoter act – Rab9 promoter activation. AID 485297. Potency, µM (titrated, usually from 9.22 µM), actives largely listed as activators. Huh7 Rab9 promoter-luciferase reporter, luminescence, 24 h. 320,000 compounds, 2.8% hits; further: nearly all actives have a fitted effect of over 60% in size
#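 Using Huh7 cells stably transfected with Rab9 promoter–luciferase, compounds were incubated 24 h at 37 °C, 5% CO2; luciferase luminescence was read 10 min after reagent addition.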
# NPC1 prom act – activators of NPC1 promoter | Potency, µM (series often up to 9.22 µM), most hits filed as activators | Huh7 NPC1 promoter luciferase reporter, 24 h | 320,000 compounds, 2.4% hits; further: nearly all actives have a fitted effect of over 60% in size
#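 Stable NPC1-promoter luciferase Huh7 line; cpd (DMSO) 24 h, 37 °C, 5% CO2; Amplite luciferase reagent 10 min RT; luminescence readout. qHTS format.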
# FLuc modulator – firefly luciferase modulation, counter-screen for miR-21 project; P08659; purified FLuc, Km substrates, luminescence inhibition; Potency, µM (series often up to 57.5 µM), usual class: inhibitors; 360,000 compounds, 6.9% hits; further: nearly all actives have a fitted effect of over 55% in size
# Target sequence (P08659 whole entry, looked up): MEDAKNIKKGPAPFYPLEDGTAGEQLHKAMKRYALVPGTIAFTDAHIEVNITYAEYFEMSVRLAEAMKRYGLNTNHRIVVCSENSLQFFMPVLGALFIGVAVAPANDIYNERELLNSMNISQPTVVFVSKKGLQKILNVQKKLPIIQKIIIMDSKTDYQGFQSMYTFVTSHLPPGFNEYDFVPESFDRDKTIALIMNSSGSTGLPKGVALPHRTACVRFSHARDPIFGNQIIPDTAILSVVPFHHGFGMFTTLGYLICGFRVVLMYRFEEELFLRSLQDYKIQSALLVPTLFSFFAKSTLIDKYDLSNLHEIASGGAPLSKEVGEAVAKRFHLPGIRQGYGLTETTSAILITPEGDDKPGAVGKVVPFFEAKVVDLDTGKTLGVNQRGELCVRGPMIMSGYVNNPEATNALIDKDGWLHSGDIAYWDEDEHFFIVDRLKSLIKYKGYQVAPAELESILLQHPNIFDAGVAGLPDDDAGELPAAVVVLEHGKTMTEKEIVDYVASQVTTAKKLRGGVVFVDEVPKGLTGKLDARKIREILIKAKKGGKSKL
#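 Purified P. pyralis luciferase (10nM final) with 10uM D-luciferin and 10uM ATP (Km levels) in 50mM Tris acetate pH 7.5, 10mM Mg acetate, 0.01% Tween-20, 0.05% BSA; qHTS 6-point titration, ~60 µM downward; luminescence read.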
# ELG1 genotox – genotoxicity induction in ELG1-luciferase HEK293T cells; Potency, µM (highest dose often 46 µM), usual class: activators; 330,000 compounds, 1.3% hits; HEK293T ELG1-luciferase reporter, luminescence, 16 h; further: nearly all actives have a fitted effect of over 60% in size
#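 After overnight (16 hr) compound treatment at 37 °C, ELG1-luciferase HEK293T cells were lysed with ONE-Glo; luminescence quantified 30 min later at room temperature.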
# A number is an active result; 0 = inactive; ? = inconclusive; - = no result given; [ ] = remark or other dose. Compounds with a hit are over-represented: about 7.5% of the library has one in this group of screens. The call rests on the fitted dose curve; in most records, active means well fitted curve in the direction sought with a large enough effect; inconclusive means small, poorly fitted or top-dose-only effect, or another doubt; inactive means no such curve, though single readings can be large; an effect the other way counts as inactive or inconclusive.
SMILES,Luc counter,SMN2 splice up,Rab9 promoter act,NPC1 prom act,FLuc modulator,ELG1 genotox
Cc1ccn2cc(-c3cccc(S(=O)(=O)N4CCCC4)c3)nc2c1,-,-,0,0,12µM,0
CC(=O)Nc1cccc(C(=O)OCC(=O)Nc2ccc(Cl)cn2)c1,-,-,0,0,?,0
CC(=O)/C(=C(/O)c1ccccc1)c1nc2ccccc2[nH]1,0,0,0,0,0,0
COc1ccc(-n2c(SCC(=O)NCc3ccco3)nc3c([nH]c4ccccc43)c2=O)cc1,0,0,0,0,0,0
CSC(=S)N/N=C(\C)c1ccccc1,0,0,0,0,21.3µM,?
CCOc1ccccc1C(=O)Nc1cc2c(cc1N1CCOCC1)n(C)c(=O)n2C,-,0,-,-,0,-
C/C(=N\Nc1cccc(C(=O)O)c1)c1cc2ccccc2o1,0,11.2µM,2.24µM,?,10.7µM,?
O=C(NCc1ccco1)c1cc(-c2cccs2)on1,0,?,2.8µM,3.2µM,11µM,?
O=C(Nc1cccc([N+](=O)[O-])c1)c1cc2ccccc2cc1O,-,-,0,0,0.95µM,0
Oc1ccccc1C1=NN(c2ccccc2)C(c2ccc(F)cc2)C1 (stereo not drawn),-,-,0,0,0,0
Cc1cc(NC(=O)NC(=O)c2ccccc2)no1,-,-,2.51µM,3.98µM,?,14.6µM
NC(=O)CSc1nnc(NC(=O)c2ccc(S(=O)(=O)N3CCOCC3)cc2)s1,-,-,0,0,?,0
O=C(COC(=O)c1ccco1)NCc1ccccc1Cl,0,0,0,0,27µM,0
COc1cccc(/C=C/C(=O)Nc2ccccc2N2CCOCC2)c1,0,-,0,0,17µM,-
O=C(c1cnc2cc(-c3ccccc3)nn2c1)c1cc([N+](=O)[O-])ccc1O,-,0,-,-,?,-
C=C(C)[C@H]1CC=C(CO)CC1,0,-,-,-,-,-
COc1ccc(OCC(=O)Nc2ccc(-c3nc4cc(C)c(C)cc4o3)cc2)cc1,-,0.56µM,-,-,-,-
Cc1cc(C)c2c(=O)[nH]c(SCc3ccccc3)nc2n1,0,-,0,0,?,0
CC(=O)c1cccc(NC(=O)c2ccc(Br)o2)c1,0,0,0,0,?,0
COc1ccc(OCC(=O)Nc2nc(-c3ccc(Br)cc3)ns2)cc1,-,-,-,-,11µM,-
CC1=NN(c2ccccc2)C(=O)/C1=C\C=C1/N(C)c2ccccc2C1(C)C,0,0,0,0,?,0
Cc1ccc(O)c(NC(=S)NC(=O)c2ccccc2Cl)c1,0,?,0,0,17µM,0
CC(C)(C)n1cnc2cc(NC(=O)c3cccs3)ccc21,0,12.6µM,1.26µM,2.51µM,7.57µM,?
COc1ccc(Cl)cc1S(=O)(=O)N1CCC(C(=O)NCc2ccco2)CC1,-,-,0,0,0,0
COc1cccc(/C=C2/C(=O)NN(c3ccc(F)cc3)C2=O)c1,-,-,0,0,21µM,0
SMILES,Luc counter,SMN2 splice up,Rab9 promoter act,NPC1 prom act,FLuc modulator,ELG1 genotox
COCc1nn2c(N)c(C#N)cnc2c1-c1ccccc1,0,0,0,0,13.5µM,0
CCC1CCC(NC(=O)Nc2cccc(OC)c2)CC1 (stereo not drawn),0,-,1.3µM,4µM,4.8µM,?
O=C(Oc1cccc(F)c1)c1ccc2c(=O)n3c(nc2c1)CCC3,-,-,0,0,15.1µM,0
CC1=NN(c2nc(-c3ccc(C)cc3)cs2)C(=O)C1N=Nc1cccc(O)c1 (stereo not drawn),0,0,0,0,?,0
COc1cc(-c2noc(-c3ccc(NCC4CCCO4)c([N+](=O)[O-])c3)n2)cc(OC)c1OC (stereo not drawn),-,-,-,-,21.3µM,-
Cc1ccc(-n2c(CCC(=O)O)ccc2-c2cccs2)cc1C,0,0,0,0,12µM,0
CCc1ccccc1NC(=O)CC(C)n1nc(C)cc1C (stereo not drawn),-,-,-,-,0,-
Cn1cc(Br)c(C(=O)Nc2ncc(Br)s2)n1,0,4.47µM,2.51µM,3.55µM,0,?
Cc1ccc(S(=O)(=O)CCC(=O)NCc2ccccc2F)cc1,-,-,0,0,0,0
N#Cc1c(/N=C/C=C/c2ccccc2)sc2c1CCCC2,0,0,?,0,6.7µM,0
O=C(COC(=O)c1cc(S(=O)(=O)N2CCCCC2)ccc1N1CCOCC1)c1ccccc1,-,-,0,0,0,0
CN(C)/C=N/NC(=O)c1ccc(Cl)cc1,0,0,0,0,0,0
C=C[C@](C)(O)CCC1C(=C)CC(OC(C)=O)C2C(C)(C)CCCC12C (stereo partly drawn),0,0,-,-,-,-
Cc1cc(C)c(-n2[nH]nnc2=S)c(C)c1,-,-,0,0,0,0
CC(=O)N(C)c1ccc(NC(=O)Nc2ccc(C)cc2)cc1,0,?,?,0,24µM,?
O=S(=O)(NCC1(N2CCOCC2)CCCCC1)c1ccc(Cl)cc1C(F)(F)F,-,-,0,0,0,0
Cc1cc(C)c2c(=O)cc(C(=O)Nc3sc4c(c3C(=O)NCc3ccccc3)CCCC4)oc2c1,-,0,-,-,0,-
O=C(N/N=C/c1cccnc1)c1cc(-c2ccccc2)nc2ccccc12,-,-,0,0,11µM,0
Cc1ccc(NC(=S)N2CCN(Cc3ccccc3)CC2)cc1,0,0,0,0,12µM,0
CCOc1ccc(-c2cn3ccccc3n2)cc1,8.9µM,0.89µM,?,?,0.54µM,?
N/C(=N\OC(=O)COc1ccc2ccccc2c1)c1ccncc1,0,-,0,0,?,0
COc1ccc(-n2nc([N+](=O)[O-])c(=NCc3ccc4c(c3)OCO4)n2O)cc1,0,?,?,2.24µM,?,?
CCOc1ccc(C(=O)Nc2onc3c2CCCC3)cc1,-,2.82µM,-,-,0.301µM,-
CN(C)c1ccc(CNc2ccc3c(c2)ncn3C(C)(C)C)cc1,-,-,0,0,8.49µM,0
O=S(=O)(Nc1cccc(-c2ccc(N3CCCCC3)nn2)c1)c1cccc(F)c1,-,-,-,-,2.4µM,-
SMILES,Luc counter,SMN2 splice up,Rab9 promoter act,NPC1 prom act,FLuc modulator,ELG1 genotox
COc1ccc(-c2cc(C(=O)NCc3ccc(F)cc3)no2)cc1,-,0,-,-,0,-
CC(C)C(NC(=O)OCc1ccccc1)C(=O)OCC(=O)N1CCCCC1 (stereo not drawn),0,?,?,0,17µM,21µM
COc1nc(-c2ccccc2)ccc1-c1noc(-c2cccnc2)n1,-,-,?,0,?,0
O=C(Nc1ccn(Cc2ccccc2F)n1)c1ccc(COc2ccccc2Cl)cc1,0,0,0,0,0,0
COc1ccccc1/C=C1\CCCC2=C1Nc1nnnn1C2c1ccccc1OC (stereo not drawn),0,0,0,0,0,0
Cc1cc(C)n2nc(SCC(=O)NC(=O)c3ccccc3Cl)nc2n1,-,-,0,0,0,0
CCC(C(=O)Nc1cc(-c2nc3cccnc3s2)ccc1C)c1ccccc1 (stereo not drawn),-,-,-,-,11µM,-
COc1ccc(-c2nc(-c3ccc(Br)cc3)no2)c(OC)c1,0,7.1µM,-,-,1.2µM,-

# Screening results (PubChem)
